Screening data deposited in PubChem BioAssay by several laboratories.
Shown are actives, neighbours in structure and some others; about 2% of the full set was active somewhere.
PKA-R1A act = PKA-R1A complex activation. 340,000 tested, 0.083% active. P00514+P68181. activation, % at 11.4 µM. PKA-R1A dissociation, Cy5-IP20 fluorescence polarization; scaled: DMSO 0%, 113 µM cGMP 100%;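 active means percent activation above the mean of all tested compounds plus 3 SD, cut at about 19% in these data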;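 further: higher means more PKAc released from R1A so a rise in polarization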
Mot1-301 SUMO = inhibitors of SUMOylation pathway: yeast Mot1-301 growth rescue; S. cerevisiae Mot1-301 growth rescue, ATP luminescence, 38.5C; percent above DMSO median, 100 means doubled; growth rescue, % at 18.8 µM; 320,000 tested, 1% active; AID 2716;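 active means every valid replicate shows activation above 250% relative to neutral control wells; inactive means the rest, any valid replicate at or below 250%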
MsrA act = bovine methionine sulfoxide reductase A activation | purified bovine MsrA, absorbance read-out | activation, % at 10.6 µM | 360,000 tested, 0.3% active; in the data active means activation above about 7.5%
PKA-R2B act = activators of human PKA-R2B complex; 340,000 tested, 0.079% active; PKA-R2B holoenzyme dissociation, Cy5-IP20 fluorescence polarization; R2B truncated from residue 108, S112A mutant; 0% DMSO only, 100% 113 µM cGMP; activation, % at 11.4 µM; P22694+P31323;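 active means activation above a cutoff set at the mean over all compounds plus 3 SD, cut at about 18% in these data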;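 further: higher means more holoenzyme dissociation and a rise in polarization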
Target sequence (P31323 whole entry, looked up, other chains not shown, the tested form may be a part): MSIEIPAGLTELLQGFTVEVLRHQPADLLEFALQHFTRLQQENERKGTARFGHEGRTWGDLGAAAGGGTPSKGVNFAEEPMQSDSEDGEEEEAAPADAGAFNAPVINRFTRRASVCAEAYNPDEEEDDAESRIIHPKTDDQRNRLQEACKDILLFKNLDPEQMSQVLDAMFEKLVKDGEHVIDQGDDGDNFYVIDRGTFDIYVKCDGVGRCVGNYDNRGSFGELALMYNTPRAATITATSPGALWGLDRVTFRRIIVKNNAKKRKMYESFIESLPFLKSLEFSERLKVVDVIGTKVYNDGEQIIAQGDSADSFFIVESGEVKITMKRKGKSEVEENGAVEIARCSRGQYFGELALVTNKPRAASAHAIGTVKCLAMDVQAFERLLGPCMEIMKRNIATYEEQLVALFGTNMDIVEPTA
MsrA inhibitor = inhibits bovine methionine sulfoxide reductase A; purified bovine MsrA, absorbance read-out; inhibition, % at 15.5 µM; 360,000 tested, 0.75% active; in the data active means inhibition above about 4.5%
Mot1 SUMO dose = inhibits SUMO pathway, affecting Mot1-301 yeast growth | shares compounds with Mot1-301 SUMO | AID 493004 | S. cerevisiae Mot1-301 galactose growth, ATP luminescence, 24 h; -100 = growth of slx-deleted rescue strain | 2,300 tested, under 10 active | growth activity, percent, % at 42 µM;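 active means Signal drops as the depositor expects, and the fitted half-maximal dose is no more than ten times the top valid tested dose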;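 further: more negative values mean stronger growth rescue toward the control strain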
A number is an active result; n = inactive; x = not tested or not shown; + = active, no number.

SMILES	PKA-R1A act	Mot1-301 SUMO	MsrA act	PKA-R2B act	MsrA inhibitor	Mot1 SUMO dose
CC(C)c1ccc(NC(=O)COc2nnc(-c3cccs3)c(-c3cccs3)n2)cc1	n	810.1	n	n	n	n
CCOC(=O)c1c(C)[nH]c(C(=O)COC(=O)c2ccncc2)c1C	n	+	n	n	n	n
CC(C)[C@@H]1NC(=O)[C@@H]2CSCCS(=O)(=O)N2C1=O	x	x	x	x	n	x
O=C(NCCS(=O)(=O)N1CCc2ccccc2C1)c1ccccc1	n	n	n	n	n	x
CC(C)C[C@H](NC(=O)[C@@H]1Cc2c([nH]c3ccccc23)C2c3ccccc3C(=O)N21)C(=O)NCC1CCCO1 (stereo partly specified)	n	n	n	n	n	x
CC(C)(C)n1nnnc1C(c1ccc(F)cc1)N(Cc1ccc(F)cc1)Cc1ccco1 (stereo unspecified)	n	n	n	n	n	x
Cc1cccc(C)c1NS(=O)(=O)c1ccc(OCCNS(C)(=O)=O)cc1	n	655	n	n	n	n
O=C(N[C@@H](Cc1cccnc1)C(=O)N1CCC[C@H]1C(=O)NC1CCCC1)C1CCCC1	x	x	x	x	n	x
COC(=O)C1=C(C)N(Cc2ccccc2C(F)(F)F)C(=NCc2ccccc2C(F)(F)F)NC1c1cccc(F)c1 (stereo unspecified)	x	x	x	x	n	x
CC1CCN(CCCCOc2cccc(Br)c2)CC1	n	373	n	n	n	n
COc1ccccc1Cc1c(C(C)(C)C)nc2c(C)cc(Br)cn12	x	x	x	x	n	x
CC(=O)Nc1cccc(NC(=O)CCc2ccccc2)c1	n	n	n	n	n	x
CC1CCCC(N2C(=O)NC(NC(=O)c3ccco3)(C(F)(F)F)C2=O)C1C (stereo unspecified)	n	510	n	n	n	n
N#CCC1(O)C(=O)Nc2ccccc21 (stereo unspecified)	x	x	x	x	n	x
COc1cc(COc2ccc3c(C)c(CC(=O)O)c(=O)oc3c2C)cc(OC)c1OC	n	628	n	n	n	n
O=C(/C=C/c1cn(-c2ccccc2)nc1-c1cccnc1)N1CCCC1	n	x	n	n	n	x
Cc1cccc(OCCCN2CCCCCC2)c1	n	n	n	n	n	x
CN(C)C(=O)c1cc(C(=O)c2ccc(C(F)(F)F)cc2F)c[nH]1	n	499.5	n	n	n	n
CCOC(=O)c1cnc2ccc(Cl)cc2c1N1CCN(C)CC1	n	616.0	n	n	n	n
O=C1C2CCCN2C(=S)N1C1CCCCC1 (stereo unspecified)	n	621.6	n	n	n	n
COC(=O)[C@]12C[C@H](CC(=O)N3CCC(c4ccccc4)CC3)C(=O)N(CCc3ccc(OC)c(OC)c3)C1=C[C@H](C(C)(C)C)O[C@@H]2C	x	x	x	x	n	x
COc1ccccc1CNc1nc(SC)ncc1CO	n	473.7	n	n	n	n
COc1ccc(C2CC(=O)C(c3cc(OC)c(OC)c(OC)c3)=CN2Cc2ccccc2)cc1 (stereo unspecified)	x	x	x	x	n	x
COc1cccc(CN2C(=O)[C@H]3Cc4c([nH]c5ccccc45)C(C)(C)N3C2=O)c1	n	n	n	n	n	x
CCOC(=O)C1(Cc2cccc(F)c2)CCN(C(=O)c2cnccn2)CC1	n	631.7	n	n	n	n
SMILES	PKA-R1A act	Mot1-301 SUMO	MsrA act	PKA-R2B act	MsrA inhibitor	Mot1 SUMO dose
COc1cc(-c2nnc3sc(C4CCCCC4)nn23)cc(OC)c1OC	n	x	n	n	x	x
O=[N+]([O-])c1cc(C(F)(F)F)ccc1NC1CCN(Cc2ccccc2)CC1	x	n	n	x	n	x
O=C(Nc1cccc(O)c1)C(Cc1ccccc1)N1C(=O)c2cccc3cccc(c23)C1=O (stereo unspecified)	n	855	n	n	n	n
CC(C)[C@H](NC(=O)C1CC1)C(=O)N1CCC[C@H]1C(=O)NCCc1ccccc1Cl	x	x	x	x	n	x
O=C(NCc1ccccn1)C1Nc2ccc(C(F)(F)F)cc2C2C=CCC12 (stereo unspecified)	n	561.7	n	n	n	n
CN1C(=O)[C@@]2(O[C@H]3C=CC=CN3C3=C2C(=O)CCC3)c2cc([N+](=O)[O-])ccc21	x	x	x	x	n	x
Fc1ccc(-c2n[nH]c(=S)n2CC2CCCO2)cc1 (stereo unspecified)	n	392.9	n	n	n	n
